Records with an inconclusive call do not appear. Calls of active or inactive are those of the source. Calls follow the shape of the dose curve; as a rule, active = well fitted inhibition curve with a large enough effect; inconclusive = small, poorly fitted or top-dose-only effect; inactive = no such curve, though single readings can be large or run the other way.
biological target: Cytochrome P450 2D6 (Homo sapiens) (UniProt P10635); test: qHTS Assay for Inhibitors and Substrates of Cytochrome P450 2D6 (AID 891); conditions: recombinant CYP2D6, luciferin-ME EGE luminescence; series mostly up to 57.1 µM; also: nearly all actives have a fitted effect of over 60% in size
Method: NIH Molecular Libraries Screening Centers Network [MLSCN]
NIH Chemical Genomics Center [NCGC]
The P450 gene superfamily is involved in the metabolism and clearance of xenobiotics. This assay used human CYP2D6 to measure the demethylation of ethylene glycol ester of luciferin 6' methyl ether (Luciferin-ME EGE; […]) to luciferin. The luciferin is then measured by luminescence after the addition of a luciferase detection reagent. Luciferin-ME EGE concentration in the assay was equal to its Km for CYP2D6. Inhibitors and some substrates limit the production of luciferin, and decrease measured luminescence.
NCGC Assay Protocol Summary:
Two uL of enzyme and substrate mix (final concentrations: 5nM CYP2D6, 30uM Luciferin-ME EGE, 100mM KPO4) were dispensed into a white, solid bottom 1536-well microtiter plate. 23nL of compound was transferred by a pin tool. The plate was incubated at room temperature for 10 min. Two uL of an NADPH regeneration solution (Promega supplied reagent) was dispensed and the reaction was allowed to continue for 60 min at room temperature. Then the reaction was stopped by reconstituted luciferin detection buffer. After another 20 min of incubation the plate was read on the ViewLux (Perkin Elmer) at 60 sec exposure and 2x2 binning. This protocol was carried out with Promega-Glo reagents and further information can be found at http://www.promega.com/tbs/tb325/tb325.pdf. Data were normalized to the to AC100 inhibition (1.43 uM quinidine).
Keywords: P450, CYP2D6, Luciferase, MLSMR, MLSCN, NIH Roadmap, qHTS, NCGC
Potency is read from the fitted curve at half-maximal effect.

Sequence of Cytochrome P450 2D6 (Homo sapiens) (P10635 whole entry, looked up): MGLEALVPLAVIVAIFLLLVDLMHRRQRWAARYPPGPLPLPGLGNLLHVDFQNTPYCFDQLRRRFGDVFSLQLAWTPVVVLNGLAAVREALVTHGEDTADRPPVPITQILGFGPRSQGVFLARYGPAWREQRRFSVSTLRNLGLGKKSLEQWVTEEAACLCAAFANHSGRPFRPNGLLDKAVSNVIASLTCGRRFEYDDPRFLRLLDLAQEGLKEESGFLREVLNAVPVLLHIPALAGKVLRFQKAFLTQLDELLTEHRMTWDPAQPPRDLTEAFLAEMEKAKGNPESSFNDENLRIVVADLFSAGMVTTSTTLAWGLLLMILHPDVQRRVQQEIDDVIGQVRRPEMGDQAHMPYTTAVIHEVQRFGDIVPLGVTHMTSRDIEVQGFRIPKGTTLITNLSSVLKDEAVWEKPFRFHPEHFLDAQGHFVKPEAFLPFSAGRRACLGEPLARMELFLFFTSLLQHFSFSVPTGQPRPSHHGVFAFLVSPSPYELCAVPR

| Structure (SMILES) | Potency |
| --- | --- |
| N#CC(C#N)=Cc1ccc(O)c(O)c1 | inactive |
| c1ccc(C2CC2)c(OCC2=NCCN2)c1 | 5.01 µM (active) |
| CN(C)CCC=C1c2ccccc2CCc2ccccc21 | 7.94 µM (active) |
| Clc1cccc(N2CCNCC2)c1 | 3.98 µM (active) |
| Cc1c(OCC(F)(F)F)ccnc1CS(=O)c1nc2ccccc2[nH]1 (stereo not given) | 31.6 µM (active) |
| COc1cc2c(c(OC)c1OC)-c1ccc(OC)c(=O)cc1[C@@H](NC(C)=O)CC2 | 0.794 µM (active) |
| COc1ccc(Cc2nccc3cc(OC)c(OC)cc23)cc1OC | 12.6 µM (active) |
| Cc1nc2n(c(=O)c1CCN1CCC(c3noc4cc(F)ccc34)CC1)CCCC2 | 3.16 µM (active) |
| NCC1(CC(=O)O)CCCCC1 | inactive |
| CCCN(CCC)CCc1cccc2c1CC(=O)N2 | 3.16 µM (active) |
